Measurements reported in PubChem BioAssay (Tox21).
Records with an inconclusive call do not appear. A number with no mark means an inactive call. The source made the active and inactive calls. Calls come from the whole dose curve; as a rule, active = well fitted inhibition curve with a large enough effect in the repeat runs; inconclusive = weak or mixed curves, or effect the other way; inactive = no such curve, though single readings can be large or run the other way.
% is set by controls: 0 for no effect and ±100 for the full control effect.

Each molecule was assayed against Nuclear receptor subfamily 1 group I member 3 (Homo sapiens) (UniProt Q14994) (assay: qHTS assay to identify small molecule antagonists of the constitutive androstane receptor (CAR) signaling pathway (AID 1224838;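 note: HepG2 cells stably expressing hCAR with CYP2B6 luciferase reporter stimulated by CITCO; nearly all actives have a fitted effect of over 40% in size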)). Settings: HepG2-CYP2B6-hCAR luciferase, CITCO-stimulated, 24 h; series mostly up to 92.4 µM.
Chain of Nuclear receptor subfamily 1 group I member 3 (Homo sapiens) (Q14994 whole entry, looked up): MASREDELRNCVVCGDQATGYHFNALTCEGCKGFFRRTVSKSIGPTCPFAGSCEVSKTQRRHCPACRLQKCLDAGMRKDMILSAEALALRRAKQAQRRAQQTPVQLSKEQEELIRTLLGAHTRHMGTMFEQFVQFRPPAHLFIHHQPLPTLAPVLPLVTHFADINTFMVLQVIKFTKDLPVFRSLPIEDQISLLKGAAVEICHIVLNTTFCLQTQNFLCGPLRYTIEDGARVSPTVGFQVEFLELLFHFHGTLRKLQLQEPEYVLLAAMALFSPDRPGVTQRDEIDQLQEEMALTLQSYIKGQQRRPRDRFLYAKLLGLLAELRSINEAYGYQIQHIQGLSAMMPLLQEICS
Text: U.S. Tox21 Program National Center for Advancing Translational Sciences [NCATS] NIH Chemical Genomics Center [NCGC] U.S. Environmental Protection Agency [EPA] National Institutes of Environmental Health Sciences [NIEHS] National Toxicology Program [NTP] U.S. Food and Drug Administration [FDA] Tox21 Assay Overview: The constitutive androstane receptor (CAR) is a nuclear receptor which regulates multiple drug metabolizing enzymes (DMEs) and transporters. Activating CAR will generally increase the transcription and subsequent translation of CYP2B6 and CYP3A4. These two DMEs represent about 50% of the drug metabolizing potential in the body. When CAR is deactivated, the metabolizing potential in the body will decrease, subsequently increasing the toxicity in the body or lowering the therapeutic potential of a pro-drug. Recently, there have also been studies performed indicating CARs role in energy metabolism and cancer therapy. Therefore, inhibiting CARs activity could have a potential effect on diabetes and cancer. Identifying environmental toxins and compounds which modulate CAR, through the use of the Tox21 10K compound collection, will be an important step in determining the toxicity and potential therapeutic effects these factors will have on the human body.
Tox21 Assay Protocol Summary: A double-stable (hCAR and CYP2B6-2.2kb) transfected cell line, derived from human hepatoma (HepG2) cells, was utilized for the duration of the quantitative high-throughput screens. The HepG2-CYP2B6-hCAR cells suspended in DMEM culture medium supplemented with 10% FBS, 5 ug/mL blasticidin, 0.5 mg/mL geneticin, 100 U/mL penicillin and 100 ug/mL streptomycin were dispensed at 2500 cells/4 uL/well in 1536-well white solid bottom plates using a Multidrop Combi. After the assay plates were incubated at 37 C/5% CO2 for 4 hrs, 23 nL of compounds at 15 concentrations (from 5-48 columns) or positive control (from 1 to 4 columns) were transferred to the assay plates using a Pintool station. One uL of CITCO, was added using a Flying Reagent Dispenser to generate a final concentration of 50 nM CITCO inside each well. After a 24 hr incubation period at 37 C/5% CO2, four uL of ONE-Glo reagent was added into the assay plates using a Flying Reagent Dispenser. After a 30 min incubation period at room temperature, the luminescence intensity in the assay plates was measured using a ViewLux plate reader.
For `Cc1cc2c(cc1CC(=O)c1sccc1S(=O)(=O)Nc1onc(C)c1Cl)OCO2`, the outcome was “inactive”.
For `Cc1cc(C)c(N)c(Cl)c1`, the outcome was “inactive”.
`COc1cc(C(=O)NC2CCCNC2)cc(OC)c1OC` (stereo not given) was tested, and the outcome was “inactive”.
In the case of `CN1C(CCl)Nc2cc(Cl)c(S(N)(=O)=O)cc2S1(=O)=O` (stereo not given), the outcome is reported as “inactive”.
In the case of `O=C1CCCc2c(O)cccc21`, the outcome is reported as “inactive”.
`CC(C)(C)NCC(O)COc1cccc2c1CCC(=O)N2` (stereo not given) was tested, and the outcome was “inactive”.
With `COc1cc(NS(=O)(=O)c2ccc(N)cc2)ncn1` the outcome was “inactive”.
For `CN(C)c1cc(NC(=O)CNC(C)(C)C)c(O)c2c1C[C@H]1C[C@H]3[C@H](N(C)C)C(=O)C(C(N)=O)=C(O)[C@@]3(O)C(=O)C1=C2O`, the outcome was “inactive”.
For `CC(=O)O[C@@H]1CC2C3CCc4cc(OC(=O)c5ccccc5)ccc4C3CCC2(C)[C@H]1OC(C)=O` (stereo not given in full), the outcome was “inactive”.
`c1coc(Cn2cccc2)c1` was tested, and the outcome was “inactive”.
In the case of `CC(C)(C)c1ccc(N)cc1`, the outcome is reported as “inactive”.
In the case of `CCCC(=O)C(CC)Sc1ccoc1C` (stereo not given), the outcome is reported as “inactive”.
For `C=C(C)C(=O)OCCOC1CC2CC1C1C=CCC21` (stereo not given), the outcome was “inactive”.
In the case of `CN(C)CCC[C@@]1(c2ccc(F)cc2)OCc2cc(C#N)ccc21`, the outcome is reported as “inactive”.
`Cc1ccc(Br)cc1` was tested, and the outcome was “inactive”.
For `CN(C)CCCN(C)C`, the activity, negative = inhibition was -1.01% [at 8.39 µM].
With `COC(=O)C(c1ccccc1Cl)N1CCc2sccc2C1` (stereo not given) the outcome was “inactive”.
With `O=C(O)/C=C(\CC(=O)O)C(=O)O` the outcome was “inactive”.
In the case of `CC(C)(C)c1ccc(C(=O)CCCCl)cc1`, the outcome is reported as “inactive”.
With `Cc1ccc(NC(N)=O)cc1` the outcome was “inactive”.
`Clc1cc(Cl)c(Cl)c(Cl)c1Cl` was tested, and the outcome was “inactive”.
`CCCCC(O)/C=C(C)/C=C/C=C/C(=O)N1CCCC1=O` (stereo not given) was tested, and the outcome was “inactive”.
With `CO/N=C(\C(=O)O)c1csc(NC(=O)CCl)n1` the outcome was “inactive”.
In the case of `CCc1ncc(C)[nH]1`, the outcome is reported as “inactive”.
With `N[C@H]1C(O)O[C@H](CO)[C@@H](O)[C@@H]1O` (stereo not given in full) the outcome was “inactive”.
`CNC(C)=O` was tested, and the outcome was “inactive”.
With `CCO/C=C1\N=C(c2ccccc2)OC1=O` the outcome was “inactive”.
`CCOC(=O)COc1ccc2c(C)c(CCN(CC)CC)c(=O)oc2c1Cl` was tested, and the outcome was “inactive”.
In the case of `CC1(C)S[C@@H]2[C@H](NC(=O)Cc3ccccc3)C(=O)N2[C@H]1C(=O)O` (tested in a mixture with another compound), the outcome is reported as “inactive”.
`Cc1cc(C)c(C)c(C)c1` was tested, and the outcome was “inactive”.
With `O=S(=O)(O)CC(O)CCl` (stereo not given) the outcome was “inactive”.
`CCCC(=O)CC` was tested, and the outcome was “inactive”.
In the case of `CC(C)(O)c1ccc(C(C)(C)O)cc1`, the outcome is reported as “inactive”.
For `CCCCCCCCCCCBr`, the outcome was “inactive”.
`CC(C)(C)C(=O)NCCCC(=O)O` was tested, and the outcome was “inactive”.
For `O=C[C@@H](O)[C@H](O)[C@H](O)CO`, the outcome was “inactive”.
For `OCCC(F)(F)C(F)(F)C(F)(F)C(F)(F)C(F)(F)C(F)(F)F`, the outcome was “inactive”.
With `CCCc1ccc(O)c(OC)c1` the outcome was “inactive”.
With `CCOC(=O)CN1CCCC1=O` the outcome was “inactive”.
With `Nc1cc(S(=O)(=O)O)ccc1O` the outcome was “inactive”.
